The values below come from PubChem BioAssay (Tox21).

Experiment [1] deals with Thyrotropin-releasing hormone receptor (Homo sapiens) (UniProt P34981). Description: qHTS assay to identify small molecule agonists of the thyrotropin-releasing hormone receptor (TRHR) signaling pathway (AID 1346891; calls by dose curve; also: series mostly up to about 58 µM; % is scaled to controls: 0 for no effect and ±100 for the full control effect). An outline of the steps: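 Readout was intracellular calcium fluorescence in TRHR-Hek293 cells. Cells were incubated 18 h, dye-loaded 2 h at 37 °C, and treated with compound in agonist mode.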
A general note: In qHTS, concentration-response curves come from the screen itself.

Experiment [2] can be described thus: Human pregnane X receptor (PXR) small molecule agonists, qHTS cell viability counter screen (AID 1346977). Also: % is scaled to controls: 0 for no effect and ±100 for the full control effect; nearly all actives have a fitted effect of over 50% in size. A digest of the protocol: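 In each well, the PXR reporter HepG2 line was checked for viability: CellTiter-Fluor reagent added 23hr post-dosing, fluorescence read after 1hr incubation at 37C.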
Experiment [3] in a line: Caspase-3/7 induction in HepG2 cells by small molecules, qHTS assay (AID 1346978). Also: % is scaled to controls: 0 for no effect and ±100 for the full control effect; nearly all actives have a fitted effect of over 15% in size. An outline of the steps:
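Wild-type HepG2 cells, 2,000/well, settled 5 hr at 37 C and 5% CO2, then compound-treated for 17 hr; caspase-3/7 activity read by luminescent Caspase-Glo 3/7 after 30 min at room temperature.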

A short description of experiment [4]: Caspase-3/7 induction in CHO-K1 cells by small molecules, qHTS cell viability counter screen (AID 1346979). Also: % is scaled to controls: 0 for no effect and ±100 for the full control effect; nearly all actives have a fitted effect of over 35% in size. A digest of the protocol:
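Following a 5hr settling period, CHO-K1 cells at 1,500 per well received DMSO-dissolved compounds. Cell viability was quantified 16hr later by CellTiter-Fluor fluorescence, measured after 1hr with reagent at 37C.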

Experiment [5] is described as follows: Caspase-3/7 induction in CHO-K1 cells by small molecules, qHTS assay (AID 1346980). Also: % is scaled to controls: 0 for no effect and ±100 for the full control effect; nearly all actives have a fitted effect of over 15% in size. An outline of the steps:
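Wild-type CHO-K1 cells exposed to compounds for 17hr at 37 C, 5% CO2. Caspase-3/7 activity then measured by Caspase-Glo 3/7 luminescence after 30min at room temperature.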

Experiment [6] can be described thus: Caspase-3/7 induction in HepG2 cells by small molecules, qHTS cell viability counter screen (AID 1346981). Also: series mostly up to about 92 µM; % is scaled to controls: 0 for no effect and ±100 for the full control effect; nearly all actives have a fitted effect of over 30% in size. A digest of the protocol: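 Steps: seed 2,000 HepG2 cells per well; incubate 5 hr at 37 C; pin-add compounds in DMSO; incubate 16 hr; add CellTiter-Fluor; after 1 hr at 37 C and 5% CO2, read fluorescence.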
Experiment [7] concerns the target Nuclear receptor subfamily 1 group I member 2 (Homo sapiens) (UniProt O75469). Description: Human pregnane X receptor (PXR) small molecule agonists, qHTS assay (AID 1346982). Also: nearly all actives have a fitted effect of over 35% in size. Also: potency is read from the fitted curve at half-maximal effect. As to activation: % is scaled to controls: 0 for no effect and ±100 for the full control effect. An outline of the steps: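 Agonist mode qHTS: PXR-Luc HepG2 cells plated 5 hr before DMSO-dissolved compounds were pinned in, cultured 24 hr at 37 C, 5% CO2; ONE-Glo luminescence readout.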

For experiment [8], the target named is Cytochrome P450 2D6 (Homo sapiens) (UniProt P10635). Description: Cytochrome P450 Family 2 Subfamily D Member 6 (CYP2D6) small molecule antagonists: luciferase reporter qHTS assay (AID 1671196). Also: nearly all actives have a fitted effect of over 50% in size. Also: potency is read from the fitted curve at half-maximal effect. A digest of the protocol:
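P450-Glo format: CYP2D6 converts a proluciferin substrate to luciferin in an NADPH-driven reaction lasting 1 h at room temperature. Light output, proportional to CYP2D6 activity, reflects interference by test chemicals.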

The target of experiment [9] is Cytochrome P450 2C19 (Homo sapiens) (UniProt P33261). Description: Cytochrome P450 Family 2 Subfamily C Member 19 (CYP2C19) small molecule antagonists: luciferase reporter qHTS assay (AID 1671197). Also: nearly all actives have a fitted effect of over 65% in size. Also: potency is read from the fitted curve at half-maximal effect. A digest of the protocol: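 Compounds were tested on CYP2C19 activity via proluciferin conversion to luciferin. The 37C, 1 h reaction followed NADPH addition; detection reagent stopped it.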

The target of experiment [10] is Cytochrome P450 1A2 (Homo sapiens) (UniProt P05177). Description: Cytochrome P450 Family 1 Subfamily A Member 2 (CYP1A2) small molecule antagonists: luciferase reporter qHTS assay (AID 1671199). Also: nearly all actives have a fitted effect of over 50% in size. Also: potency is read from the fitted curve at half-maximal effect. An outline of the steps: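 Inhibition of CYP1A2 conversion of proluciferin to luciferin, detected by luminescence. Reaction run 1 h at room temperature with NADPH regeneration after brief compound preincubation.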
For orientation: A reporter such as luciferase makes a cellular process visible.

In experiment [11] the target is Cytochrome P450 3A4 (Homo sapiens) (UniProt P08684). Description: Cytochrome P450 Family 3 Subfamily A Member 4 (CYP3A4) small molecule antagonists: luciferase reporter qHTS assay (AID 1671201). Also: series mostly up to about 120 µM; % is scaled to controls: 0 for no effect and ±100 for the full control effect; nearly all actives have a fitted effect of over 50% in size. An outline of the steps: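 CYP3A4 activity was followed with a P450-Glo proluciferin substrate. Test compounds in DMSO were preincubated 10 min; NADPH regeneration then ran 1 h, and light output was read 20 min after detection reagent.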

Experiment [12] concerns the target Voltage-gated inwardly rectifying potassium channel KCNH2 (Homo sapiens) (UniProt Q12809). Description: Human Ether-a-go-go-Related Gene (hERG) channel small molecule antagonists: fluorescence cell-based qHTS assay (AID 1671200). An outline of the steps: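 In this thallium-flux screen, overnight-cultured U2OS cells bearing the channel are dye-loaded in darkness for an hour, rested 10 min at room temperature, and then monitored kinetically at 480/540 nm for two minutes post-stimulus.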

Experiment [13] has as its target Cytochrome P450 2C9 (Homo sapiens) (UniProt P11712). Description: Cytochrome P450 Family 2 Subfamily C Member 9 (CYP2C9) small molecule antagonists: luciferase reporter qHTS assay (AID 1671198). Also: nearly all actives have a fitted effect of over 50% in size. Also: potency is read from the fitted curve at half-maximal effect. An outline of the steps: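 P450-Glo proluciferin substrate with CYP2C9 enzyme; 10 min RT preincubation, then NADPH regeneration 1 h at 37C; luciferin detection reagent 20 min RT, luminescence in relative luminescence units.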

Experiment [14] concerns the target Nuclear receptor subfamily 1 group I member 2 (Rattus norvegicus) (UniProt Q9R1A7). Description: Rat pregnane X receptor (rPXR) activation by small molecules, qHTS assay (AID 1346983). Also: % is scaled to controls: 0 for no effect and ±100 for the full control effect; nearly all actives have a fitted effect of over 20% in size. As to conditions: rPXR luciferase reporter cells, One-Glo luminescence, 24 h; active compounds read high. A digest of the protocol: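 Cell-based rPXR activation assay: rPXR cells, 2,000 per well, rested 5hr at 37 C, then exposed to compounds in DMSO for 24 hr at 37 C. Luciferase activity read by One-Glo luminescence after 30 min at room temperature.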

Experiment [15] addresses Nuclear receptor subfamily 1 group I member 2 (Homo sapiens) (UniProt O75469). Description: CYP3A4 induction through human pregnane X receptor (PXR) by small molecules, qHTS assay (AID 1346984). Also: potency is read from the fitted curve at half-maximal effect; nearly all actives have a fitted effect of over 40% in size. A digest of the protocol: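 Steps: seed DPX-2 cells, 5 hr at 37C; pin-transfer compounds; 24 hr at 37C; add Luciferin-IPA (3uM final), 3 hr at 37C; add One-Glo, 30 min RT; read luminescence.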

Experiment [16] has the same target. Description: Human pregnane X receptor (PXR) activation by small molecules, qHTS assay (AID 1346985). Also: potency is read from the fitted curve at half-maximal effect; nearly all actives have a fitted effect of over 40% in size. A digest of the protocol: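 DPX-2 cells (HepG2 co-transfected with a PXR response element and a CYP3A4-promoter luciferase construct) were seeded at 2,000 per well, rested 5 hr at 37C, then exposed to DMSO-dissolved compounds for 24 hr. Activation was read as luciferase luminescence.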

Unmarked numbers belong to inactive results. Results filed as inconclusive are left out. The source made the active and inactive calls. Unless noted, calls follow the shape of the dose curve; as a rule, active = well fitted curve in the direction sought with a large enough effect in the repeat runs; inconclusive = weak or mixed curves; inactive = no such curve, though single readings can be large; an effect the other way counts as inactive or inconclusive.

Sequence of Nuclear receptor subfamily 1 group I member 2 (Homo sapiens) (O75469 whole entry, looked up): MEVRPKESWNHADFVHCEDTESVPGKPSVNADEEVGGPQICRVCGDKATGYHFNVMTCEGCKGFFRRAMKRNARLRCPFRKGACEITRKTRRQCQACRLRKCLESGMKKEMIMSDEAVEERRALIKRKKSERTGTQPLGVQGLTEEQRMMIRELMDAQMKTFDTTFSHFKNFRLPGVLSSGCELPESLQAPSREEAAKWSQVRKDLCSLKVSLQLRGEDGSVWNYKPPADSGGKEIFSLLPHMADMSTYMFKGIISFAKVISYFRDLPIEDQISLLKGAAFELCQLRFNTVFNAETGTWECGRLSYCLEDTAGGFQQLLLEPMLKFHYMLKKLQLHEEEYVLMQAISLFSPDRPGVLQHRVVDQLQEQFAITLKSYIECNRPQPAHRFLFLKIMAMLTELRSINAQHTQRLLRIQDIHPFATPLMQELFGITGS
Sequence of Cytochrome P450 2D6 (Homo sapiens) (P10635 whole entry, looked up): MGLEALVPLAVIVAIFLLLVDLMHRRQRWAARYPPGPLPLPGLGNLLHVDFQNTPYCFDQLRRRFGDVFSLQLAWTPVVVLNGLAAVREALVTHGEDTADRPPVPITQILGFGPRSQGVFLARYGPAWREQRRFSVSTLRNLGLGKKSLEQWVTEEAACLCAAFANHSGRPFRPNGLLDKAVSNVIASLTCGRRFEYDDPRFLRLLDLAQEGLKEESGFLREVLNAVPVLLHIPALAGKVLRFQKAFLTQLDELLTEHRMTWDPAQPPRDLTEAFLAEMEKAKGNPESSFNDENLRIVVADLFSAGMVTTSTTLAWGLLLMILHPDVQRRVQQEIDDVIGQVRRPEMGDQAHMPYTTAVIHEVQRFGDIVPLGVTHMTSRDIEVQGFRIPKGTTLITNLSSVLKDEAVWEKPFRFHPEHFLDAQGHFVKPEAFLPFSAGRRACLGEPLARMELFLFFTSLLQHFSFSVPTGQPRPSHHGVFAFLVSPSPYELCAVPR
Sequence of Cytochrome P450 2C19 (Homo sapiens) (P33261 whole entry, looked up): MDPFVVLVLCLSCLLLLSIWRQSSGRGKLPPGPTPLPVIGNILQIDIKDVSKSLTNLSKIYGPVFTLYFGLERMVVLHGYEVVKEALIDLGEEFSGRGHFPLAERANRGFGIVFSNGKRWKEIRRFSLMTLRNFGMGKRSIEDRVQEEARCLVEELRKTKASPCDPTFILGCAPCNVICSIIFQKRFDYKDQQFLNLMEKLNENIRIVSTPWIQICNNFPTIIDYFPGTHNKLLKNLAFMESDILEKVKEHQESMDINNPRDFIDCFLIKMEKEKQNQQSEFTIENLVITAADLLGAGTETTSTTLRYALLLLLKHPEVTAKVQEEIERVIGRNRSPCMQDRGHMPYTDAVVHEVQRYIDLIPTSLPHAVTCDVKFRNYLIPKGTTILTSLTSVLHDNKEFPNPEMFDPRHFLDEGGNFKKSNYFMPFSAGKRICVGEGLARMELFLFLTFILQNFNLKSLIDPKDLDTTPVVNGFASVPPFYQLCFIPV
Sequence of Cytochrome P450 2C9 (Homo sapiens) (P11712 whole entry, looked up): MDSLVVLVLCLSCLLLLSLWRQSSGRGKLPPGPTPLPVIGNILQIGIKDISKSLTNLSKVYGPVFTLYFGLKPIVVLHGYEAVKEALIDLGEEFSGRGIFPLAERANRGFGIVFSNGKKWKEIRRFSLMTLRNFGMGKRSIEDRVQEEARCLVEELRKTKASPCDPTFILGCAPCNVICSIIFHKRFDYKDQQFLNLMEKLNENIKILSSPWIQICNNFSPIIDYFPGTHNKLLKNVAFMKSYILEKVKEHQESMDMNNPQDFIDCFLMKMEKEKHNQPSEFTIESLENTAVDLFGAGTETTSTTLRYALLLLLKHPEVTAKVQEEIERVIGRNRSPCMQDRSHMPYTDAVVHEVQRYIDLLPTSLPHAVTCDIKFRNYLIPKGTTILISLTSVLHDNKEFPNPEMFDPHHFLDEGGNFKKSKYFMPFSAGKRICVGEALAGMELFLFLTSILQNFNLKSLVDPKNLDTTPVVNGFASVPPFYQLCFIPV
Sequence of Voltage-gated inwardly rectifying potassium channel KCNH2 (Homo sapiens) (Q12809 whole entry, looked up): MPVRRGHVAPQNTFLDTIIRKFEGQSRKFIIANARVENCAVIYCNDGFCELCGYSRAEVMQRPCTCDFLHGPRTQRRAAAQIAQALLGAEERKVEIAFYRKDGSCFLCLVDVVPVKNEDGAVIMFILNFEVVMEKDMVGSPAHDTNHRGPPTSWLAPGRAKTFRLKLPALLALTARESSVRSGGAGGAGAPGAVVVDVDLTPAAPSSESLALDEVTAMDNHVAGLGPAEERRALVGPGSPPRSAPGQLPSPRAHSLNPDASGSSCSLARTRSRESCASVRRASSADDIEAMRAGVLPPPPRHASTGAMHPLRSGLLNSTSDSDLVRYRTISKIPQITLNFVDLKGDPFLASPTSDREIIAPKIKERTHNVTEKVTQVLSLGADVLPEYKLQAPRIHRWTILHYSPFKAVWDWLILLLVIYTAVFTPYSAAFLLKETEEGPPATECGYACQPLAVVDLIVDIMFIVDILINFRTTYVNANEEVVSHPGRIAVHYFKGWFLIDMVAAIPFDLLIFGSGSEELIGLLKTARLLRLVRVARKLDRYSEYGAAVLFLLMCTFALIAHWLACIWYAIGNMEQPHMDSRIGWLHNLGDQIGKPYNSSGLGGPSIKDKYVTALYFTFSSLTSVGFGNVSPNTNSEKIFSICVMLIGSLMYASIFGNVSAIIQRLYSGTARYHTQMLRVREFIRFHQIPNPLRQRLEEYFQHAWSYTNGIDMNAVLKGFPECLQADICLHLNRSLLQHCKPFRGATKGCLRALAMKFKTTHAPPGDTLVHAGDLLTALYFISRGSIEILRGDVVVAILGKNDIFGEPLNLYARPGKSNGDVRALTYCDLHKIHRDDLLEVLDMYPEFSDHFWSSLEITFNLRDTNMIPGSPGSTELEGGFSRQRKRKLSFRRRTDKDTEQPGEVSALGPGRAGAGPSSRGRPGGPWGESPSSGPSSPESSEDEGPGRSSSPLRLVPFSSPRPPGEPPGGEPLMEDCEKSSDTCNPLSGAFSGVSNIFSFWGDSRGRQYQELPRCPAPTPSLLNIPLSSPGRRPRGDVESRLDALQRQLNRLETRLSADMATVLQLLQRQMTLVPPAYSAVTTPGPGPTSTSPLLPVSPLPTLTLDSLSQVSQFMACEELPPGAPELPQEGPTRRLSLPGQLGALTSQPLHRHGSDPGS
Sequence of Cytochrome P450 1A2 (Homo sapiens) (P05177 whole entry, looked up): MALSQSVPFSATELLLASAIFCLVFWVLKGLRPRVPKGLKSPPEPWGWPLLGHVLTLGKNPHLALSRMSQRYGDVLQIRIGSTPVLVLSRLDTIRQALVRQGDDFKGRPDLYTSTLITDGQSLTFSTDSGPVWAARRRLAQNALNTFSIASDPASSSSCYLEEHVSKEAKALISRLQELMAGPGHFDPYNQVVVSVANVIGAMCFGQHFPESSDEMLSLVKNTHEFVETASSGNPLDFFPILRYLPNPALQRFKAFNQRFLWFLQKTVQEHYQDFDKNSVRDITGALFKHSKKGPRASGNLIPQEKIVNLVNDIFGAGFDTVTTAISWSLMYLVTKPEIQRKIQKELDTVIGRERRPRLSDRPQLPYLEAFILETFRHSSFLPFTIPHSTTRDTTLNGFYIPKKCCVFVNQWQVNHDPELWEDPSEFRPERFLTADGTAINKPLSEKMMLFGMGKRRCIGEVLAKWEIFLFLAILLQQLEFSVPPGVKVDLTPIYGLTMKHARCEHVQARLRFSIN
Sequence of Cytochrome P450 3A4 (Homo sapiens) (P08684 whole entry, looked up): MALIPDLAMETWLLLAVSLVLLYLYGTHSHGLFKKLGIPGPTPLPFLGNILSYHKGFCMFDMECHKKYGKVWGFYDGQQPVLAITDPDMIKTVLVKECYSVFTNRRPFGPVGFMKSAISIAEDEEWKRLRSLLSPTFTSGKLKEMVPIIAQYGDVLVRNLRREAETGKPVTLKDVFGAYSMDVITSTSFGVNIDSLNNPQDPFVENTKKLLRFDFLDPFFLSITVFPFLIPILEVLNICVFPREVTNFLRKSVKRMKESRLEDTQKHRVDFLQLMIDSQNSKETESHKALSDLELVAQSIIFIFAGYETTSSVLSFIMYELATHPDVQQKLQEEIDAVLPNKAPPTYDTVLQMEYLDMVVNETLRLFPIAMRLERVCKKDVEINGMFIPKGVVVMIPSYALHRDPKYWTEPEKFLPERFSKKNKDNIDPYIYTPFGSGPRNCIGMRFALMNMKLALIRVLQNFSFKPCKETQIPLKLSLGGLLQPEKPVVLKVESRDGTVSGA
Sequence of Thyrotropin-releasing hormone receptor (Homo sapiens) (P34981 whole entry, looked up): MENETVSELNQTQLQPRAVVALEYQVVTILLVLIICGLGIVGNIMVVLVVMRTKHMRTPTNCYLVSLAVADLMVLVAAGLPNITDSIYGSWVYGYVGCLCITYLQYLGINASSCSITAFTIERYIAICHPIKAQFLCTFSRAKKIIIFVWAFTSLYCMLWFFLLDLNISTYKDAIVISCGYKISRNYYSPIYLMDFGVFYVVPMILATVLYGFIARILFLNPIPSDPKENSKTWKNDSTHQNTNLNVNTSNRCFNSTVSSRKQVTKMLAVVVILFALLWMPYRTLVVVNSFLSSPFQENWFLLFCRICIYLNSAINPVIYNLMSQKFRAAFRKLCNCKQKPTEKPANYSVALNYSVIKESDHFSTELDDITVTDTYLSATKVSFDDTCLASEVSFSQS
Sequence of Nuclear receptor subfamily 1 group I member 2 (Rattus norvegicus) (Q9R1A7 whole entry, looked up): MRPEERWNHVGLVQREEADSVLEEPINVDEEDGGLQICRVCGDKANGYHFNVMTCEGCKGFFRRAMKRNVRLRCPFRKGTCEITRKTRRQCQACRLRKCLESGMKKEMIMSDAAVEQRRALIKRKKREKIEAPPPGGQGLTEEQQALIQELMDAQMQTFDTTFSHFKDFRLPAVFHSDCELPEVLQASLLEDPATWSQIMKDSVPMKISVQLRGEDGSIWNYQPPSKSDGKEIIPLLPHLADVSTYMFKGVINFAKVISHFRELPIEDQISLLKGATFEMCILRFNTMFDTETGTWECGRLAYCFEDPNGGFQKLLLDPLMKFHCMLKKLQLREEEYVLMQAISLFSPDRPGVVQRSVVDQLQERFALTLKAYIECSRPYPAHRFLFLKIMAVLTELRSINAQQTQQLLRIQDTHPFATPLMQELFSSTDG

As for `Cc1cc(C(C)(C)C)c(O)c(C)c1CC1=NCCN1`, the compound was classed as inactive in experiment [1] and in experiment [5]. The Potency result in experiment [2], in experiment [3], in experiment [4], in experiment [6], in [7] and in experiment [9] was “inactive” throughout. Also, the Potency result in experiment [10] and in [11] was “inactive” each time. Moreover, in experiment [8], the Potency was 1.55 µM (active).

On to `C=C(C)C(=O)OCC(C)(C)COC(=O)C(=C)C`, for which the call in experiment [1] and in experiment [5] was inactive. Moreover, the Potency result in experiment [2], in [3], in experiment [4], in experiment [6], in experiment [7] and in experiment [9] was “inactive” in each case. Further, the Potency result in experiment [10], in [12] and in experiment [11] was “inactive” each time.

Consider `C#CC(C)N(C)C(=O)Nc1ccc(Cl)cc1` (stereo not given), for which the result in experiment [1] and in experiment [5] was inactive. For the same compound, the Potency result in [2], in experiment [3], in [4], in experiment [6], in [12] and in experiment [11] was “inactive” in each case. In addition, the Potency was 61.1 µM (active) in [7], 8.93 µM (active) in experiment [9], 4.47 µM (active) in experiment [13] and 3.99 µM (active) in experiment [10].

On to `CC(C)C(=O)OCCc1ccccc1`, for which the result in experiment [1] and in [5] was inactive. For the same compound, the Potency entry in experiment [2], in experiment [3], in experiment [4], in [6], in experiment [7] and in [8] was “inactive” each time. In addition, the Potency entry in experiment [9], in experiment [10], in experiment [12] and in [11] was “inactive” each time.

Turning to `O=C(CCN1CCN(CCO)CC1)N1c2ccccc2Sc2ccc(C(F)(F)F)cc21`, the result in experiment [1] and in experiment [5] was inactive. In addition, the Potency entry in experiment [2], in [3], in [4], in experiment [6], in [8] and in experiment [9] was “inactive” throughout. In addition, the Potency result in experiment [13], in experiment [10] and in experiment [12] was “inactive” throughout. Also, the max activation in experiment [14] is -2.18%. Also, the Potency in experiment [15] was 10 µM (active); in experiment [16] it was 15.8 µM (active).

In the case of `CCC(C)NC(N)=O` (stereo not given), the outcome in [1] and in [5] was inactive. The Potency entry in experiment [2], in [3], in experiment [4], in experiment [6], in experiment [7] and in [9] was “inactive” in each case. For the same compound, the Potency result in experiment [13], in experiment [10], in [12] and in experiment [11] was “inactive” each time.

Regarding `CC(C)CC(C)CC(C)CC(C)COC(=O)c1ccccc1C(=O)OCC(C)CC(C)CC(C)CC(C)C` (stereo not given), the result in experiment [1] and in [5] was inactive. For the same compound, the Potency entry in [2], in [3], in experiment [4], in experiment [6], in experiment [7] and in [12] was “inactive” throughout. Moreover, the Potency in experiment [9] was 65.9 µM (active); in experiment [13], 58.7 µM (active); in experiment [10] it was 65.9 µM (active).

For the compound `N#Cc1ccc(C(=O)O)cc1`, the result in experiment [1] and in experiment [5] was inactive. In addition, the Potency result in [2], in experiment [3], in experiment [4], in experiment [6], in experiment [7] and in experiment [12] was “inactive” each time. Further, the Potency entry in experiment [11] was “inactive”. In [8], the Potency was 28.3 µM (active).

For `Cc1ccc(C=O)cc1C`, the call in experiment [1] and in [5] was inactive. Besides, the Potency entry in experiment [2], in [3], in experiment [4], in experiment [6], in [7] and in [12] was “inactive” in each case. Moreover, the Potency entry in experiment [11] is “inactive”. The Potency in experiment [10] was 35.6 µM (active).

For `CCCCC(CC)COCCO` (stereo not given), the call in experiment [1] and in [5] was inactive. Further, the Potency entry in [2], in experiment [3], in [4], in experiment [6], in experiment [7] and in experiment [8] was “inactive” each time. Also, the Potency result in experiment [9], in experiment [12] and in [11] was “inactive” in each case. Also, in [10], the Potency was 17.8 µM (active).
